# Read-outs that look alike come from different tables or passages of the source.
# Assays:
# Settings in all cases: n = 1
# HUNK = tested on: HUNK
# ICK = tested on: ICK
# IGF1R = tested on: IGF1R
# IKK-alpha = tested on: T1, IKK-alpha
# T1 construct: gene CHUK
# IKK-beta = tested on: T2, IKK-beta
# T2 construct: gene IKBKB
# IKK-epsilon = tested on: T3, IKK-epsilon
# T3 construct: gene IKBKE
# INSRR = tested on: INSRR
# INSR = tested on: INSR
# IRAK1 = tested on: IRAK1
# IRAK3 = tested on: IRAK3
# IRAK4 = tested on: IRAK4
# ITK = tested on: ITK
# [1] = tested on: JAK1(JH1domain-catalytic)
# [2] = tested on: JAK1(JH2domain-pseudokinase)
# [3] = tested on: JAK2(JH1domain-catalytic)
# [4] = tested on: JAK3(JH1domain-catalytic)
# JNK1 = tested on: T4, JNK1
# T4 construct: gene MAPK8
# JNK2 = tested on: T5, JNK2
# T5 construct: gene MAPK9
# JNK3 = tested on: T6, JNK3
# T6 construct: gene MAPK10
# KIT-autoinhibited = tested on: KIT-autoinhibited
# [5] = concentration: 1 μM, replicates: in singlicate
# 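Further: KINOMEscan kinase panel screen.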
smiles,measurement,setting,value
O=c1cc(N2CCOCC2)nc2n(Cc3cccc(Cl)c3Cl)ccn12 [GSK2286295],%Inh,HUNK; [5],0%
same,%Inh,ICK; [5],3%
same,%Inh,IGF1R; [5],12%
same,%Inh,IKK-alpha; [5],0%
same,%Inh,IKK-beta; [5],25%
same,%Inh,IKK-epsilon; [5],10%
same,%Inh,INSRR; [5],0%
same,%Inh,INSR; [5],5%
same,%Inh,IRAK1; [5],0%
same,%Inh,IRAK3; [5],3%
same,%Inh,IRAK4; [5],0%
same,%Inh,ITK; [5],4%
same,%Inh,[1]; [5],17%
same,%Inh,[2]; [5],0%
same,%Inh,[3]; [5],0%
same,%Inh,[4]; [5],0%
same,%Inh,JNK1; [5],1%
same,%Inh,JNK2; [5],30%
same,%Inh,JNK3; [5],15%
same,%Inh,KIT-autoinhibited; [5],0%
O=S(=O)(c1ccc(-c2ccnc3[nH]ccc23)cc1)N1CCCC1 [GSK846226],%Inh,HUNK; [5],0%
same,%Inh,ICK; [5],0%
same,%Inh,IGF1R; [5],0%
same,%Inh,IKK-alpha; [5],29%
same,%Inh,IKK-beta; [5],94.3%
same,%Inh,IKK-epsilon; [5],31%
same,%Inh,INSRR; [5],0%
same,%Inh,INSR; [5],0%
same,%Inh,IRAK1; [5],8%
same,%Inh,IRAK3; [5],22%
same,%Inh,IRAK4; [5],2%
same,%Inh,ITK; [5],10%
same,%Inh,[1]; [5],16%
same,%Inh,[2]; [5],3%
same,%Inh,[3]; [5],86%
same,%Inh,[4]; [5],0%
same,%Inh,JNK1; [5],26%
same,%Inh,JNK2; [5],24%
same,%Inh,JNK3; [5],17%
same,%Inh,KIT-autoinhibited; [5],0%
O=C(Nc1n[nH]c2nc(-c3nccs3)c(Br)cc12)C1CCCC1 [SB-742609],%Inh,HUNK; [5],0%
same,%Inh,ICK; [5],85%
same,%Inh,IGF1R; [5],21%
same,%Inh,IKK-alpha; [5],28%
same,%Inh,IKK-beta; [5],27%
same,%Inh,IKK-epsilon; [5],0%
same,%Inh,INSRR; [5],32%
same,%Inh,INSR; [5],9%
same,%Inh,IRAK1; [5],38%
same,%Inh,IRAK3; [5],0%
same,%Inh,IRAK4; [5],39%
same,%Inh,ITK; [5],24%
same,%Inh,[1]; [5],16%
same,%Inh,[2]; [5],0%
same,%Inh,[3]; [5],23%
same,%Inh,[4]; [5],0%
same,%Inh,JNK1; [5],38%
same,%Inh,JNK2; [5],27%
same,%Inh,JNK3; [5],17%
same,%Inh,KIT-autoinhibited; [5],16%
COc1ccccc1-c1ccc2c(NC(=O)C3CC3)n[nH]c2n1 [SB-711239],%Inh,HUNK; [5],16%
same,%Inh,ICK; [5],0%
same,%Inh,IGF1R; [5],0%
same,%Inh,IKK-alpha; [5],64%
same,%Inh,IKK-beta; [5],0%
same,%Inh,IKK-epsilon; [5],24%
same,%Inh,INSRR; [5],1%
same,%Inh,INSR; [5],0%
same,%Inh,IRAK1; [5],15%
same,%Inh,IRAK3; [5],9%
same,%Inh,IRAK4; [5],7%
same,%Inh,ITK; [5],0%
same,%Inh,[1]; [5],25%
same,%Inh,[2]; [5],0%
same,%Inh,[3]; [5],0%
same,%Inh,[4]; [5],13%
same,%Inh,JNK1; [5],0%
same,%Inh,JNK2; [5],9%
same,%Inh,JNK3; [5],0%
same,%Inh,KIT-autoinhibited; [5],0%
Cc1cccc(-c2nc(Nc3ccc4[nH]ncc4c3)c3ccccc3n2)n1 [GW857175],%Inh,HUNK; [5],0%
same,%Inh,ICK; [5],17%
same,%Inh,IGF1R; [5],0%
same,%Inh,IKK-alpha; [5],6%
same,%Inh,IKK-beta; [5],17%
same,%Inh,IKK-epsilon; [5],21%
same,%Inh,INSRR; [5],0%
same,%Inh,INSR; [5],9%
same,%Inh,IRAK1; [5],9%
same,%Inh,IRAK3; [5],3%
same,%Inh,IRAK4; [5],18%
same,%Inh,ITK; [5],5%
same,%Inh,[1]; [5],18%
same,%Inh,[2]; [5],83%
same,%Inh,[3]; [5],22%
same,%Inh,[4]; [5],60%
same,%Inh,JNK1; [5],36%
same,%Inh,JNK2; [5],32%
same,%Inh,JNK3; [5],31%
same,%Inh,KIT-autoinhibited; [5],30%
COc1cccc(-c2cc(-c3c[nH]nc3-c3ccccn3)ccn2)c1 [GW680338],%Inh,HUNK; [5],71%
same,%Inh,ICK; [5],0%
same,%Inh,IGF1R; [5],6%
same,%Inh,IKK-alpha; [5],2%
same,%Inh,IKK-beta; [5],0%
same,%Inh,IKK-epsilon; [5],0%
same,%Inh,INSRR; [5],0%
same,%Inh,INSR; [5],0%
same,%Inh,IRAK1; [5],13%
same,%Inh,IRAK3; [5],0%
same,%Inh,IRAK4; [5],0%
same,%Inh,ITK; [5],2%
same,%Inh,[1]; [5],7%
same,%Inh,[2]; [5],0%
same,%Inh,[3]; [5],0%
same,%Inh,[4]; [5],0%
same,%Inh,JNK1; [5],42%
same,%Inh,JNK2; [5],40%
same,%Inh,JNK3; [5],50%
same,%Inh,KIT-autoinhibited; [5],0%
Cc1ccc(NC(=O)Nc2cccc(Cl)c2)cc1-c1ccc(C(=O)Nc2ccncc2)cc1 [GSK1398468],%Inh,HUNK; [5],13%
same,%Inh,ICK; [5],6%
same,%Inh,IGF1R; [5],0%
same,%Inh,IKK-alpha; [5],0%
same,%Inh,IKK-beta; [5],9%
same,%Inh,IKK-epsilon; [5],15%
same,%Inh,INSRR; [5],0%
same,%Inh,INSR; [5],0%
same,%Inh,IRAK1; [5],27%
same,%Inh,IRAK3; [5],100%
same,%Inh,IRAK4; [5],13%
same,%Inh,ITK; [5],16%
same,%Inh,[1]; [5],16%
same,%Inh,[2]; [5],6%
same,%Inh,[3]; [5],1%
same,%Inh,[4]; [5],0%
same,%Inh,JNK1; [5],15%
same,%Inh,JNK2; [5],14%
same,%Inh,JNK3; [5],0%
same,%Inh,KIT-autoinhibited; [5],0%
Cc1ccc(NC(=O)Nc2cccc(C(F)(F)F)c2)cc1 [GSK955403],%Inh,HUNK; 1 µM,0%
same,%Inh,ICK; 1 µM,0%
same,%Inh,IGF1R; 1 µM,0%
same,%Inh,IKK-alpha; 1 µM,0%
same,%Inh,IKK-beta; 1 µM,0%
same,%Inh,IKK-epsilon; 1 µM,0%
same,%Inh,INSRR; 1 µM,0%
same,%Inh,INSR; 1 µM,0%
same,%Inh,IRAK1; 1 µM,0%
same,%Inh,IRAK3; 1 µM,100%
same,%Inh,IRAK4; 1 µM,0%
same,%Inh,ITK; 1 µM,12%
same,%Inh,[1]; 1 µM,0%
same,%Inh,[2]; 1 µM,12%
same,%Inh,[3]; 1 µM,0%
same,%Inh,[4]; 1 µM,0%
same,%Inh,JNK1; 1 µM,58%
same,%Inh,JNK2; 1 µM,26%
same,%Inh,JNK3; 1 µM,46%
same,%Inh,KIT-autoinhibited; 1 µM,3%
CCn1c(-c2ccccn2)nc2cnccc21 [SB-736398],%Inh,HUNK; [5],7%
same,%Inh,ICK; [5],9%
same,%Inh,IGF1R; [5],19%
same,%Inh,IKK-alpha; [5],37%
same,%Inh,IKK-beta; [5],17%
same,%Inh,IKK-epsilon; [5],0%
same,%Inh,INSRR; [5],0%
same,%Inh,INSR; [5],0%
same,%Inh,IRAK1; [5],45%
same,%Inh,IRAK3; [5],100%
same,%Inh,IRAK4; [5],37%
same,%Inh,ITK; [5],0%
same,%Inh,[1]; [5],0%
same,%Inh,[2]; [5],0%
same,%Inh,[3]; [5],17%
same,%Inh,[4]; [5],0%
same,%Inh,JNK1; [5],24%
same,%Inh,JNK2; [5],19%
same,%Inh,JNK3; [5],8%
same,%Inh,KIT-autoinhibited; [5],0%
Fc1cccc(COc2nnc(-c3ccc4c(c3)CCO4)o2)c1,%Inh,HUNK; [5],7%
same,%Inh,ICK; [5],0%
same,%Inh,IGF1R; [5],2%
same,%Inh,IKK-alpha; [5],21%
same,%Inh,IKK-beta; [5],7%
same,%Inh,IKK-epsilon; [5],0%
same,%Inh,INSRR; [5],0%
same,%Inh,INSR; [5],0%
same,%Inh,IRAK1; [5],44%
same,%Inh,IRAK3; [5],0%
same,%Inh,IRAK4; [5],5%
same,%Inh,ITK; [5],23%
same,%Inh,[1]; [5],0%
same,%Inh,[2]; [5],10%
same,%Inh,[3]; [5],0%
same,%Inh,[4]; [5],5%
same,%Inh,JNK1; [5],6%
same,%Inh,JNK2; [5],0%
same,%Inh,JNK3; [5],0%
same,%Inh,KIT-autoinhibited; [5],0%
O=C(Nc1n[nH]c2nc(-c3nccs3)c(Br)cc12)C1CC1 [SB-742251],%Inh,HUNK; [5],0%
same,%Inh,ICK; [5],61%
same,%Inh,IGF1R; [5],0%
same,%Inh,IKK-alpha; [5],54%
same,%Inh,IKK-beta; [5],49%
same,%Inh,IKK-epsilon; [5],1%
same,%Inh,INSRR; [5],0%
same,%Inh,INSR; [5],2%
same,%Inh,IRAK1; [5],64%
same,%Inh,IRAK3; [5],4%
same,%Inh,IRAK4; [5],43%
same,%Inh,ITK; [5],13%
same,%Inh,[1]; [5],1%
same,%Inh,[2]; [5],21%
same,%Inh,[3]; [5],36%
same,%Inh,[4]; [5],0%
same,%Inh,JNK1; [5],41%
same,%Inh,JNK2; [5],16%
same,%Inh,JNK3; [5],16%
same,%Inh,KIT-autoinhibited; [5],0%
